Results as given in PMC9911399, “Two distinct binding modes provide the RNA-binding protein RbFox with extraordinary sequence specificity”.
Residue numbers refer to the chain shown, from its start. Over roughly 16,000 sequences, “ka relative to ugcaugu” has its median near 0.0091; the highest 2% begin near 0.032. The full list was thinned out, with the highest values kept by preference.

B1: UAGUGAU (DNA:RNA)
RNA: GGGAGACCGGAAUUCAGAUUGUCCUAGUGAUUUAAAUCCCGUCGUAGCCACCA
DNA 1: CAATCTGAATTCCGGTCTCCC
DNA 2: TGGTGGCTACGACGGGATT
B2: CACUUCG (DNA:RNA)
RNA: B1 RNA with U25C, G27C, G29U, A30C, U31G
DNA 1: CAATCTGAATTCCGGTCTCCC
DNA 2: TGGTGGCTACGACGGGATT
B3: GUCUGUU (DNA:RNA)
RNA: B1 RNA with U25G, A26U, G27C, A30U
DNA 1: CAATCTGAATTCCGGTCTCCC
DNA 2: TGGTGGCTACGACGGGATT
B4: GGGUUAG (DNA:RNA)
RNA: B1 RNA with U25G, A26G, G29U, U31G
DNA 1: CAATCTGAATTCCGGTCTCCC
DNA 2: TGGTGGCTACGACGGGATT
B5: CUGAUGG (DNA:RNA)
RNA: B1 RNA with U25C, A26U, U28A, G29U, A30G, U31G
DNA 1: CAATCTGAATTCCGGTCTCCC
DNA 2: TGGTGGCTACGACGGGATT
B6: AGAACUG (DNA:RNA)
RNA: GGGAGACCGGAAUUCAGAUUGUCCAGAACUGUUAAAUCCCGUCGUAGCCACCA
DNA 1: CAATCTGAATTCCGGTCTCCC
DNA 2: TGGTGGCTACGACGGGATT
B7: GCAAAGC (DNA:RNA)
RNA: B6 RNA with A25G, G26C, C29A, U30G, G31C
DNA 1: CAATCTGAATTCCGGTCTCCC
DNA 2: TGGTGGCTACGACGGGATT
B8: UUGCGGA (DNA:RNA)
RNA: B1 RNA with A26U, U28C, A30G, U31A
DNA 1: CAATCTGAATTCCGGTCTCCC
DNA 2: TGGTGGCTACGACGGGATT
B9: GGGGGCU (DNA:RNA)
RNA: B1 RNA with U25G, A26G, U28G, A30C
DNA 1: CAATCTGAATTCCGGTCTCCC
DNA 2: TGGTGGCTACGACGGGATT
B10: CGGCUUU (DNA:RNA)
RNA: B6 RNA with A25C, A27G, A28C, C29U, G31U
DNA 1: CAATCTGAATTCCGGTCTCCC
DNA 2: TGGTGGCTACGACGGGATT
B11: GCGGGCU (DNA:RNA)
RNA: B1 RNA with U25G, A26C, U28G, A30C
DNA 1: CAATCTGAATTCCGGTCTCCC
DNA 2: TGGTGGCTACGACGGGATT
B12: GGGCUUU (DNA:RNA)
RNA: B6 RNA with A25G, A27G, A28C, C29U, G31U
DNA 1: CAATCTGAATTCCGGTCTCCC
DNA 2: TGGTGGCTACGACGGGATT
B13: GGGGCUU (DNA:RNA)
RNA: B6 RNA with A25G, A27G, A28G, G31U
DNA 1: CAATCTGAATTCCGGTCTCCC
DNA 2: TGGTGGCTACGACGGGATT
B14: CGGGGCU (DNA:RNA)
RNA: B1 RNA with U25C, A26G, U28G, A30C
DNA 1: CAATCTGAATTCCGGTCTCCC
DNA 2: TGGTGGCTACGACGGGATT
B15: CCGGGCU (DNA:RNA)
RNA: B1 RNA with U25C, A26C, U28G, A30C
DNA 1: CAATCTGAATTCCGGTCTCCC
DNA 2: TGGTGGCTACGACGGGATT
B16: GGCUUUU (DNA:RNA)
RNA: B6 RNA with A25G, A27C, A28U, C29U, G31U
DNA 1: CAATCTGAATTCCGGTCTCCC
DNA 2: TGGTGGCTACGACGGGATT
B17: CGGGCUU (DNA:RNA)
RNA: B6 RNA with A25C, A27G, A28G, G31U
DNA 1: CAATCTGAATTCCGGTCTCCC
DNA 2: TGGTGGCTACGACGGGATT

biological target: T1, RBFOX1 RRM (Homo sapiens, UniProt Q9NWB1 109-208); assay: EMSA; HiTS-Eq, 1 nM pool, 10 min; buffer printed only for the single-RNA assays: 10 mM Tris pH 7.5, 150 mM NaCl, 3.4 mM EDTA, 0.001% NP-40, 30 C; conditions: tags: His6 N-terminal (pET28a); label: 5' 32P
T1 sequence: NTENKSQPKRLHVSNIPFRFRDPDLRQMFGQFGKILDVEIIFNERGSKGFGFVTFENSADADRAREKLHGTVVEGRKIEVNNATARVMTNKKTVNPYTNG
In short: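 Purified RbFox RRM, wild type or mutant, was incubated for 10 min in 50 µL with 1 nM of a 5′-radiolabelled RNA pool carrying 7 randomized nucleotides, whose flanks were annealed to DNA oligonucleotides, over a series of increasing protein concentrations. Unbound RNA was resolved on 8% native PAGE, cut out, reverse-transcribed, barcoded by PCR and sequenced on an Illumina HiSeq 2500. Relative association constants were derived from changes in read counts for each RNA species versus the control reaction and normalised to the cognate motif.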

| Binder | binding signal |
| --- | --- |
| B1 | 0.00564 KA relative to UGCAUGU |
| B2 | 0.0103 KA relative to UGCAUGU |
| B3 | 0.0246 KA relative to UGCAUGU |
| B4 | 0.0153 KA relative to UGCAUGU |
| B5 | 0.0123 KA relative to UGCAUGU |
| B6 | 0.0109 KA relative to UGCAUGU |
| B7 | 0.0111 KA relative to UGCAUGU |
| B8 | 0.0101 KA relative to UGCAUGU |
| B9 | 0.0377 KA relative to UGCAUGU |
| B10 | 0.0187 KA relative to UGCAUGU |
| B11 | 0.0197 KA relative to UGCAUGU |
| B12 | 0.0244 KA relative to UGCAUGU |
| B13 | 0.033 KA relative to UGCAUGU |
| B14 | 0.0294 KA relative to UGCAUGU |
| B15 | 0.00883 KA relative to UGCAUGU |
| B16 | 0.0115 KA relative to UGCAUGU |
| B17 | 0.0317 KA relative to UGCAUGU |
